For nine molecules, activity, activity change, negative = inhibition and Potency results are on record in PubChem BioAssay (NCATS).

Assay [1] addresses Catechol O-methyltransferase (Homo sapiens) (UniProt P21964). Briefly: Confirmatory Screen for Target Class Profiling of Small Molecule Inhibitors of Methyltransferases (AID 1745852; calls by dose curve; further: potency means the concentration at half of the fitted maximal effect; on activity change, negative = inhibition: on the % scale 0 is the no-effect control and ±100 the full control effect). The following applies: MTase-Glo luminescence, SAH detection, recombinant enzyme; measured here: COMT max response; stronger effect = lower value.
For assay [2], the target named is Guanidinoacetate N-methyltransferase (Homo sapiens) (UniProt Q14353). The description is as above. Conditions: MTase-Glo luminescence, SAH detection, recombinant enzyme.
The target of assay [3] is Nicotinamide N-methyltransferase (Homo sapiens) (UniProt P40261). Described as above. The following applies: MTase-Glo luminescence, SAH detection, recombinant enzyme; measured here: NNMT max response; stronger effect = lower value.
Assay [4] addresses Phenylethanolamine N-methyltransferase (Homo sapiens) (UniProt P11086). Described as above. The following applies: MTase-Glo luminescence, SAH detection, recombinant enzyme; measured here: PNMT max response; stronger effect = lower value.
Assay [5] is described as follows: NCATS anti-infectives library activity on HEK293 viability as a counter-qHTS vs the C. elegans viability qHTS (AID 1745854).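 Further: HEK293 cells exposed to compounds for 24 hr before the viability read; on the % scale 0 is the no-effect control and ±100 the full control effect.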 The following applies: HEK293 viability counter-screen; series mostly up to 41.8 µM. A digest of the protocol: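 Counter-screen for cytotoxicity: HEK293, 24 hr, 37C, compounds up to 41.7 uM final (a dilution series, 1:5). Readout CellTiter-Glo luminescence, 10 min RT. Digitonin control, 83.3 uM final.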
In general terms: In qHTS, concentration-response curves come from the screen itself.

Assay [6] addresses Glutathione peroxidase 1 (Homo sapiens) (UniProt P07203). Briefly: Primary qHTS Assay for Inhibitors of Recombinant Selenoprotein Glutathione Peroxidase 1 (GPX1) (AID 1845191). Further: nearly all actives have a fitted effect of over 65% in size. Further: potency means the concentration at half of the fitted maximal effect. The following applies: recombinant GPX1, GR-coupled NADPH fluorescence, 15 min; series mostly up to 48.8 µM. A digest of the protocol: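 NADPH consumption tracked by fluorescence at 340/450 nm between t=0 and t=15 min, room temperature. Final mix: 10 nM GPX1, 100 nM glutathione reductase, 1 mM GSH, 0.5 mM NADPH, 0.5 mM cumene hydroperoxide, 0.01% BSA; 30 min compound–enzyme preincubation.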

Assay [7] deals with Phospholipid hydroperoxide glutathione peroxidase GPX4 (Homo sapiens) (UniProt P36969). Briefly: Primary qHTS Assay for Inhibitors of Recombinant Selenoprotein Glutathione Peroxidase 4 (GPX4) (AID 1845192). Further: nearly all actives have a fitted effect of over 65% in size. Further: potency means the concentration at half of the fitted maximal effect. On activity change, negative = inhibition: on the % scale 0 is the no-effect control and ±100 the full control effect. Conditions: recombinant GPX4, GR-coupled NADPH fluorescence, 15 min; series mostly up to 50 µM. A digest of the protocol:
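NADPH consumption followed by fluorescence at 340/450 nm, t=0 and after 15 min at room temperature. Reaction started with cumene hydroperoxide (0.5 mM final) after 30 min compound–GPX4 preincubation; final 200 nM GPX4, 100 nM GR, 1 mM GSH, 0.5 mM NADPH.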

Assay [8] deals with Luciferin 4-monooxygenase (Photinus pyralis) (UniProt P08659). Briefly: Primary firefly luciferase (FLuc) qHTS assay for identification of artifact compounds. (AID 1845220). Further: nearly all actives have a fitted effect of over 60% in size.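 On activity change, negative = inhibition: plate controls were DMSO vehicle for no effect and no enzyme for full effect.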 The following applies: purified firefly luciferase, luminescence, 5 min; series mostly up to 54.1 µM. In a few lines:
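Cell-free, 1536-well qHTS. Buffer pH 7.6 with 0.01% Tween-20 and 0.05% BSA; 10 uM D-luciferin, 10 uM ATP; 10 nM P. pyralis luciferase; luminescence after 5 min.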

Assay [9] in a line: Primary fluorescence-based thiol-reactive (MSTI) qHTS assay for identification of artifact compounds. (AID 1845221). Further: nearly all actives have a fitted effect of over 65% in size. Further: potency means the concentration at half of the fitted maximal effect. Conditions: MSTI thiol-reactivity probe, 1 h; series mostly up to 53.8 µM. A digest of the protocol:
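qHTS titration of compound; 4 uM MSTI, PBS pH 7.4, 2% DMSO; 1 h RT, dark; fluorescence 525/598 nm; normalized to Acetyl-MSTI and MSTI; 4-parameter Hill fit.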

Assay [10] deals with Nanoluciferase (engineered Oplophorus gracilirostris luciferase). Briefly: Primary Nanoluciferase (NLuc) qHTS assay for identification of artifact compounds. (AID 1845222). Further: potency means the concentration at half of the fitted maximal effect. Conditions: NLuc-conditioned medium, Nano-Glo luminescence, 5 min; series mostly up to 54.1 µM. In a few lines: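 Compounds are pinned into diluted (1:55) conditioned medium of NLuc-expressing S16 cells and held 15 min at room temperature protected from light. Nano-Glo substrate follows, and luminescence is read 5 min later.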

The nature of assay [11]: Primary redox qHTS assay for identification of artifact compounds. (AID 1845223). The following applies: Amplex Red/HRP redox cycling with DTT, fluorescence; series mostly up to 53.8 µM. In a few lines: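 Redox-cycling detection via DTT (250 uM final) oxidation coupled to Amplex Red (25 uM)/HRP (250 mU/mL) in HBSS. 15 min preincubation plus 30 min after DTT, room temperature. Ex/Em 525/598 nm; 4-parameter Hill fit against DMSO and 10 uM DA3003.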

A short description of assay [12]: Quantitative High-Throughput drug screen in 47 multiple myeloma cell lines against the NCATS MIPE library collection: FR4_PLB cell viability assay (AID 1918924; further: potency means the concentration at half of the fitted maximal effect; nearly all actives have a fitted effect of over 35% in size). Conditions: FR4_PLB myeloma cells viability, CellTiter-Glo ATP, 48 h; series mostly up to 45.8 µM. In a few lines: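 Myeloma cells (500 per well) were exposed to MIPE 4.0 compounds by pin transfer and incubated 48 hours at 37C, 5% CO2. Viability was read as ATP by CellTiter-Glo luminescence, normalised to DMSO (100%) and media-only (0%) wells.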
(Cellular ATP, detected with luciferase, serves as a proxy for viable cell number.)

The mark [13] stands for this setting: activity change, negative = inhibition: at 57.3 µM (top of the series) unless noted.

Where “and” joins values, the source holds several entries; their conditions need not be identical. Identical values can stand only once. Results filed as inconclusive are left out. The source holds several records for some structures; these can differ, active in one and inactive in another. Calls of active or inactive are those of the source. Unless noted, the call rests on the fitted dose curve; in most records, active means well fitted curve in the direction sought with a large enough effect; inconclusive means small, poorly fitted or top-dose-only effect, or another doubt; inactive means no such curve, though single readings can be large; an effect the other way counts as inactive or inconclusive.

Sequence of Nicotinamide N-methyltransferase (Homo sapiens) (P40261 whole entry, looked up): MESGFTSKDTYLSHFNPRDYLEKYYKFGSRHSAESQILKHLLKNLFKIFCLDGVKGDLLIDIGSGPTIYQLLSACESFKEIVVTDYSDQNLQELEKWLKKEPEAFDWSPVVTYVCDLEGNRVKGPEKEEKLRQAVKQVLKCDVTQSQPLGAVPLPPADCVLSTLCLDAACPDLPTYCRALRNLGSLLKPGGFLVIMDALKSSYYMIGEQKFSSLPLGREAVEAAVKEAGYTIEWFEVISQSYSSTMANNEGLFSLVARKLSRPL
Sequence of Glutathione peroxidase 1 (Homo sapiens) (P07203 whole entry, looked up): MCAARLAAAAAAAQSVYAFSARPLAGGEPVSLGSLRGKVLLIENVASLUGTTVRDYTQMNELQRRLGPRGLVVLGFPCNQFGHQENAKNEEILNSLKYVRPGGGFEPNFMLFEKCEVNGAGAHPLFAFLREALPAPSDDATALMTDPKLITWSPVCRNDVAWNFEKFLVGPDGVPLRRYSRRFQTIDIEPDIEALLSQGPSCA
Sequence of Phenylethanolamine N-methyltransferase (Homo sapiens) (P11086 whole entry, looked up): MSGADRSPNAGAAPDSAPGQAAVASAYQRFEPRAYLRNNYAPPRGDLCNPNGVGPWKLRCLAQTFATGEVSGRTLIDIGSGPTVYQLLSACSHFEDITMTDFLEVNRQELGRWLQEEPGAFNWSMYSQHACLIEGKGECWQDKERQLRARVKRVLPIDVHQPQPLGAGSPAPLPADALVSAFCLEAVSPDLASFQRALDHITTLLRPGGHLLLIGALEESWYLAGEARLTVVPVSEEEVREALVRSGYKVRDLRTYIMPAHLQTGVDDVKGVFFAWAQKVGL
Sequence of Phospholipid hydroperoxide glutathione peroxidase GPX4 (Homo sapiens) (P36969 whole entry, looked up): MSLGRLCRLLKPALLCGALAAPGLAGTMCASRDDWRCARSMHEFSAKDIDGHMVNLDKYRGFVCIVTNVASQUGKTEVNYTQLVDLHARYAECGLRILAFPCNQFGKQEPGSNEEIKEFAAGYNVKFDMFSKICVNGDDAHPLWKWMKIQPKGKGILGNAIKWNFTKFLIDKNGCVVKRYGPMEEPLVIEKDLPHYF
Sequence of Catechol O-methyltransferase (Homo sapiens) (P21964 whole entry, looked up): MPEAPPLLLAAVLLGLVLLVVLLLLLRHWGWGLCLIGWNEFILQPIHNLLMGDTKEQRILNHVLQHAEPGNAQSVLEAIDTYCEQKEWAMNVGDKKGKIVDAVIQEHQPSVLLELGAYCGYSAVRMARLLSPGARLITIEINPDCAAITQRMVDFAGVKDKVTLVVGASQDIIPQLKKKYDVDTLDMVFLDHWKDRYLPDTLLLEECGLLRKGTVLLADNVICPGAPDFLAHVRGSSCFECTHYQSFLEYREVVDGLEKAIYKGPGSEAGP

In the case of `Nc1ccccc1NC(=O)c1ccc(CNc2nccc(-c3cccnc3)n2)cc1`, the figures for the activity in [1], in assay [3] and in assay [4] were -14%, -33.2% and -7.44%, respectively. The activity change, negative = inhibition in [2] (setting [13]) was -1.06%. Besides, the Potency entry in assay [5], in [6], in assay [7], in assay [8], in [9] and in assay [10] was “inactive” throughout. For the same molecule, the Potency result in [11] is “inactive”. Besides, in assay [12], the Potency was 0.935 µM (active).
In the case of `CC1(C)CC(=O)c2c(C(F)(F)F)nn(-c3ccc(C(N)=O)c(NC4CCC(OC(=O)CN)CC4)c3)c2C1` (configuration not stated), the activity in [1] is -2.7%; in [3], -47.8%; in assay [4], -0.772%. The activity change, negative = inhibition in assay [2] (setting [13]) turned out to be 0%. The Potency entry in [6], in [7], in assay [8], in assay [9], in assay [10] and in assay [11] was “inactive” each time.
With `CCn1cc(-c2ccnc3[nH]c(-c4cccc(CN(C)C)c4)cc23)c(-c2ccc(NC(=O)N(C)C)cc2)n1`, the activity was -5.39% and -8.37% in assay [1]; -7.11% and -33% in assay [3]; -1.24% and -20% in assay [4]. In addition, the results for the activity change, negative = inhibition in assay [2] (at 29.8 µM (top of the series)) and in [2] (at 57.3 µM (top of the series)) were 2.9% and -1.45%, respectively. In addition, the Potency result in assay [7], in assay [8], in assay [9] and in [10] was “inactive” throughout. Further, in assay [12], the Potency was 20.9 µM (active).
Take `NC(=O)c1cccc2cn(-c3ccc([C@@H]4CCCNC4)cc3)nc12`: the Potency result in assay [5], in assay [8], in assay [9] and in [10] was “inactive” each time. Also, the Potency in [6] is 18.3 µM (active) and 22.7 µM (active); in assay [7], 16.1 µM (active).
Take `C=CC(=O)Nc1cccc(Oc2nc(Nc3ccc(N4CCN(C)CC4)cc3)ncc2Cl)c1`: the results for the activity in [1], in assay [3] and in assay [4] were -18%, -51.9% and -14.3%, respectively. Moreover, the Potency in [2] (setting [13]) was 27.1 µM (active); in assay [9], 1.89 µM (active). For the same molecule, the Potency entry in assay [6], in assay [7] and in assay [10] was “inactive” throughout.
With `O=C(O)C1(Cc2cccc(Nc3nccs3)n2)CCC(Oc2cccc(Cl)c2F)CC1` (configuration not stated), the activity was -35% in assay [1], -34.5% in assay [3] and -68.7% in assay [4]. Moreover, the values for the Potency in [2] (setting [13]) and in assay [12] were 42.9 µM (active) and 0.418 µM (active), respectively. For the same molecule, the Potency result in [6], in [7], in assay [8], in assay [9], in assay [10] and in [11] was “inactive” in each case.
Turning to `NC1(Cc2ccc(Cl)cc2)CCN(c2ncnc3[nH]ccc23)CC1`, the activity in [1] was -4.59%; in [3], -26.7%; in [4], -31.7%. In assay [2] (setting [13]), the activity change, negative = inhibition was found to be 0.429%. Also, the Potency entry in assay [7], in assay [9], in assay [10] and in assay [11] was “inactive” each time.
Consider `Nc1nc(NCCNc2ncc(-n3ccnc3)c(-c3ccc(Cl)cc3Cl)n2)ccc1[N+](=O)[O-]`, for which the results for the activity in assay [1], in assay [3] and in assay [4] were -0.828%, -47.1% and -4.53%, respectively. Also, in [2] (setting [13]), the activity change, negative = inhibition was determined as 0%. The Potency result in assay [6], in assay [7], in assay [8], in [9] and in [11] was “inactive” each time. In addition, the Potency in [10] is 0.536 µM (active); in assay [12], 13.2 µM (active).
Consider `Nc1cccc(-c2cc3c(Oc4cccc(O)c4)ncnc3[nH]2)c1`, for which the activity in [1] is -47.2%; in assay [3] it was -47.2%; in [4], -55.3%. Moreover, the Potency is 30.4 µM (active) in assay [2] (setting [13]); “inactive and 14.3 µM (active)” in [7]; 9.47 µM (active) in assay [9]; 14.8 µM (active) in assay [12]. Moreover, the Potency entry in [6], in [8], in assay [10] and in assay [11] was “inactive” each time.
